The list is not random: actives were taken first. Their share in the collection is about 4.2%.
Mtb FBA inh – inhibitors of M. tuberculosis fructose-bisphosphate aldolase; P9WQA3; 360,000 compounds, 2.3% hits; purified M. tuberculosis FBA, fluorescence read-out; inhibition, % at 1 µM;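 also: 0% = vehicle and 100% = reference inhibitor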
RecA splice inh – blocks M. tuberculosis RecA intein splicing | cell-free RecA intein splicing, fluorescence | 290,000 compounds, 0.75% hits | P9WHJ3 | inhibition, % (no concentration beside the values); in the data active = inhibition above about 30%;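 also: 0% = vehicle wells and 100% = reference inhibitor control wells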
GDH-TPI counter-1 – counter-screen for M. tuberculosis FBA inhibitors: GDH-TPI coupled enzymes; inhibition, % at 4.8 µM; GDH-TPI coupled enzyme counterscreen, NADH absorbance; 360,000 compounds, 1.2% hits; in the data active = inhibition above about 30%;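 also: 0% = DMSO wells and 100% = wells lacking the enzyme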
CCHFV vOTU inh – CCHFV vOTU protease inhibition; inhibition, % at 11.5 µM; 370,000 compounds, 0.55% hits; Pep-AMC fluorescence; in the data active = inhibition above about 30%; also: 0% = vehicle wells with enzyme and 100% = no enzyme wells
Mtb FBA confirm – confirmation of M. tuberculosis fructose-bisphosphate aldolase inhibitors. inhibition, % at 1 µM. purified M. tuberculosis FBA, fluorescence read-out. 5,600 compounds, 78% hits. shares compounds with Mtb FBA inh;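 also: 0% = vehicle wells and 100% = reference inhibitor wells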
GDH-TPI counter-2 – inhibits GDH-TPI coupling enzymes, flagging Mtb FBA hits | 5,600 compounds, 81% hits | GDH-TPI coupled enzyme counterscreen, fluorescence | inhibition, % at 1 µM | shares compounds with Mtb FBA inh; in the data active = inhibition above about 10%
GDH-TPI DR – inhibits GDH-TPI coupling enzymes in dose response. shares compounds with Mtb FBA inh. GDH-TPI coupled enzyme assay, fluorescence, artifact counterscreen. AID 652145. IC50, µM. 170 compounds, 79% hits; call rule not given here
Starred values were filed as active, the others as inactive; i = inactive; · = no result shown; + = active, no number. Rule as the data show it, unless noted: active = inhibition above about 27%; inactive = the rest.

SMILES	Mtb FBA inh	RecA splice inh	GDH-TPI counter-1	CCHFV vOTU inh	Mtb FBA confirm	GDH-TPI counter-2	others
Cc1cc2nc(-c3ccc(SCC(=O)N4CCOCC4)nc3)[nH]c2cc1C	54*	-6	31*	-30	57*	50*
COc1ccc(S(=O)(=O)N2CCC3CC2c2c(-c4ccc(C(F)(F)F)cc4)cccc23)cc1 (stereo not given)	-3	·	·	10	·	·
COc1ccc(N2CCN(C(CNC(=O)C(=O)NCC(OC)OC)c3ccco3)CC2)cc1 (stereo not given)	-2	2	-3	14	·	·
COc1ccc(-n2nnnc2CNC(=O)c2ccc3c(c2)OCO3)cc1	1	-4	-5	12	·	·
CC(NC(=O)c1cccc(S(=O)(=O)N2CCc3ccccc32)c1)c1ccco1 (stereo not given)	2	·	4	14	·	·
Cc1ccccc1N(C(=O)c1snc(C(N)=O)c1N)C(C(=O)NCC1CCCO1)c1ccc(F)cc1 (stereo not given)	55*	-4	0	-46	3	0
CCCCN1CCN(C(=O)C2CCCN(C(=O)c3ccc4c(c3)NC(=O)CS4)C2)CC1 (stereo not given)	·	·	·	1	·	·
COc1ccccc1OCC(O)CN1CCN(C(=O)c2ccccc2)CC1 (stereo not given)	2	2	2	-11	·	·
O=c1[nH]c(=S)n(-c2ccc(Br)cc2)c(O)c1C=Nc1ccc(N2CCOCC2)cc1	-3	-8	16	0	·	·
Cc1cccc(Oc2coc3cc(O)ccc3c2=O)c1	37*	-6	10	-46	72*	63*
CCOc1ccc(NC(=O)CN(C)C(=O)c2cc(-c3ccco3)nc3ccccc23)cc1OCC	62*	·	15	-61	+	+
CCOc1ccc(Cc2c(C)[nH]c3ccc(C(=O)O)cc3c2=S)cc1	2	0	10	-2	·	·
Cc1cc(=O)oc2cc(OCC(=O)N3CCCC3)ccc12	41*	·	2	4	13	5	GDH-TPI DR=5.3*
Nc1nc(N2CCN(C(=O)c3ccco3)CC2)nc2ccccc12	45*	-2	-3	-32	7	-4
CCOC(=O)C1=C(c2ccccc2)OC(N)=C(C#N)C1c1ccncc1 (stereo not given)	43*	-1	6	9	67*	66*
Cc1ccc(-c2nc3ccccn3c2Nc2ccccc2)o1	108*	-2	8	-155	138*	127*
COc1ccc2sc(-c3ccc(N(C)C)cc3)c(C#Cc3cncn3C)c2c1	108*	·	11	-4	127*	102*
CC(C)=CCC/C(C)=C/CC/C(C)=C/CC/C(C)=C/CC1=C(C)C(=O)c2ccccc2C1=O	-1	26	7	3	·	·
CC(C)C[C@H]1COc2cccc(F)c2S(=O)(=O)N1Cc1cn(Cc2ccc(F)cc2)nn1	·	·	·	-3	·	·
COC(=O)c1ccc(N=NN2CCOCC2)cc1	0	4	15	4	·	·
COc1ccncc1-c1csc(C(O)c2ccccc2)n1 (stereo not given)	-3	·	3	9	·	·
O=C(COC(=O)/C=C/c1cccc(C(F)(F)F)c1)NC1CCS(=O)(=O)C1 (stereo not given)	2	·	0	-3	·	·
O=C(NCCCO)c1ccc2[nH]c3ccccc3c2c1	36*	-2	2	-13	125*	91*
COc1ccc(-c2ccc(S(=O)(=O)N3CCOCC3)cc2)cc1	44*	0	-8	·	75*	48*
COc1ccc(OC)c(CN2CCN(C(=O)c3ccc(S(=O)(=O)N4CCCCCC4)cc3)CC2)c1	1	·	15	17	·	·
SMILES	Mtb FBA inh	RecA splice inh	GDH-TPI counter-1	CCHFV vOTU inh	Mtb FBA confirm	GDH-TPI counter-2	others
Cn1cc(C(=O)N2CCN(C(=O)c3ccco3)CC2)c2c3ccccc3n(C)c2c1=O	37*	-3	15	-20	-2	-3
CN1CCCCC(NC(=O)CCCl)C1=O (stereo not given)	·	·	·	-1	·	·
CCN(CC)Cc1c(O)c(Cl)cc2c(C)c(C)c(=O)oc12	·	-182	25	-310	·	·
COc1cc2cc(CN(CCO)S(=O)(=O)c3ccccc3)c(=O)[nH]c2cc1OC	38*	-1	38*	-43	88*	71*
C=C(C)Cn1c(SCC(=O)N/N=C(\C)c2ccc([N+](=O)[O-])cc2)nnc1-c1ccc(Br)cc1	·	·	·	14	·	·
Cc1ccc2oc(-c3ccc(NC(=O)CC(C)C)cc3)nc2c1	30*	-2	16	0	39*	36*
CSC1=N/C(=C/c2cccnc2)C(=O)N1Cc1ccc(Cl)cc1	14	-3	12	9	·	·
CC(C(=O)Nc1ccc(C#N)cc1)N(C)Cc1cccs1 (stereo not given)	77*	1	-4	1	50*	40*
CC(=O)C(C)Oc1ccc2c3c(c(=O)oc2c1C)CCCC3 (stereo not given)	61*	1	16	-17	88*	70*
CNC(=O)[C@@H](NC(=O)[C@H](CC(C)C)[C@H](O)C(=O)NO)C(C)(C)C	·	·	·	2	·	·
c1ccc(-c2cn3ccccc3n2)cc1	35*	·	4	-2	8	3
Cc1ccc2[nH]c(=O)c3cc(C(=O)N(C)Cc4ccco4)sc3c2c1	51*	1	19	-40	187*	135*
C/C(=N\NC(=O)Cc1ccc(Cl)cc1)c1cccc(NC(=O)c2cccnc2)c1	1	-2	-6	11	·	·
O=C(CN1C(=O)c2ccccc2S1(=O)=O)Nc1ncc(Cl)cc1Cl	-3	·	5	-7	·	·
CCCC/C=C1/[C@@H](c2ccc(Cl)cc2)N(Cc2ccc3c(c2)OCO3)C2=N[C@@H](c3ccccc3)CC(=O)N21	·	·	·	5	·	·
C/C(=N\Nc1ccccc1)c1cc2ccccc2oc1=O	65*	-1	11	-7	6	-8
COc1ccc(C2=NN(c3ccccc3)C(c3ccc(OC)c(OC)c3)C2)cc1 (stereo not given)	80*	3	11	-27	53*	51*
Cc1ccc2oc(-c3cccc(N)c3)nc2c1	78*	·	2	-34	63*	58*
CC1CCC2C(C1)Nc1c(C(=O)O)cccc1C2(C)C (stereo not given)	77*	0	9	-84	23	11*
Clc1ccc(/C=C\c2nccc3c2[nH]c2ccccc23)cc1	54*	-9	6	-13	55*	41*
CCn1c(=O)c2cc(C(=O)NCCN(C)C)sc2c2ccccc21	62*	1	16	-87	105*	89*

From PubChem
